Screens (PubChem)
An excerpt weighted towards active compounds, which were near 1.2% of everything screened.
PriA SSB inh – inhibitors of Klebsiella pneumoniae PriA binding to SSB C-terminal tail, primary screen, biochemical, AlphaScreen. inhibition, % at 33 µM. actives 0.6% (n = 430,000). AlphaScreen SSBct-PriA binding, biotinylated peptide; in the data active = inhibition mostly above about 37%, no sharp cut-off; inactive = mostly below about 20%;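 note: plate controls were negative control peptide for no effect and reference peptide for full effect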
PrPC surface inh – inhibitors of human cell surface prion protein PrPC, primary screen, cell-based, TR-FRET; Major prion protein (Homo sapiens), P04156; TR-FRET read-out; inhibition, % at 13.8 µM; actives 0.43% (n = 370,000); AID 720596, 2013; in the data active = inhibition above about 24%; note: 0% = median of the test wells and 100% = reference compound wells
PrP 5UTR inh – inhibition of PrP 5' UTR reporter expression | cell-based PrP 5' UTR mRNA reporter, plate reader | inhibition, % (test concentration not listed) | actives 0.35% (n = 340,000); in the data active = inhibition above about 52%; note: 0 = median of the neutral control wells
SARS 3CLpro inh – SARS-CoV 3CLpro protease inhibitors, primary screen, biochemical, quenched FRET | Replicase polyprotein 1ab (Severe acute respiratory syndrome coronavirus), P0C6X7 | recombinant SARS-CoV 3CLpro, quenched FRET peptide cleavage | inhibition, % at 6 µM | actives 0.14% (n = 290,000) | AID 1706, 2009; in the data active = inhibition above about 12%
BJeLR viability – MLPCN primary cell-based screen for lethality selective to Ras in HRASV12 cells. inhibition, % (no concentration beside the values). AID 1554, 2009. actives 0.17% (n = 300,000). BJeLR (HRASV12) viability, CellTiter-Glo ATP luminescence, 48 h; in the data active = inhibition above about 50%
Active calls of the source: *; ! = not active in a repeat.

What do the screens show for `CC(=O)c1ccc(NC(=O)CSc2ncc(-c3cccc(Br)c3)o2)cc1`?
PriA SSB inh: -22

How did O=C(CSc1ncc(-c2ccccc2)[nH]1)Nc1nc2ccccc2s1 do in these assays?
PriA SSB inh: 37*

Results for COc1cccc(N2CCN(C(=O)c3ccc(CS(=O)c4ccc(Cl)cc4)o3)CC2)c1 (stereo not given) ?
PriA SSB inh: -14; PrPC surface inh: 19; PrP 5UTR inh: 7; SARS 3CLpro inh: 2; BJeLR viability: 4

How did COc1ccc(C(=O)OCC(=O)Nc2nnc(-c3ccccc3)o2)cc1 do in these assays?
PriA SSB inh: 0; PrPC surface inh: -9; PrP 5UTR inh: -1; SARS 3CLpro inh: -1; BJeLR viability: -5

How did CCCCCCCC[n+]1cccc2c3ccccc3ccc21 do in these assays?
PriA SSB inh: -2; PrPC surface inh: 6; PrP 5UTR inh: 8; SARS 3CLpro inh: -1; BJeLR viability: 34

How did CCCN1CCCc2cc(CCNS(=O)(=O)c3ccc(OC)c(OC)c3)ccc21 do in these assays?
PriA SSB inh: 67*

Results for COc1ccc(C2=CC(=O)C=CC2=O)cc1 ?
PriA SSB inh: 14; PrP 5UTR inh: -15; SARS 3CLpro inh: -4; BJeLR viability: 99*

Results for O=Cc1ccc(Sc2nnc(-c3ccccc3)o2)c([N+](=O)[O-])c1 ?
PriA SSB inh: -3; PrP 5UTR inh: -14; SARS 3CLpro inh: 0; BJeLR viability: -7

How did CCOc1cccc2c1OC(c1ccccn1)N1N=C(c3cccs3)CC21 (stereo not given) do in these assays?
PriA SSB inh: 6

How did O=C(CC1CCCCN1S(=O)(=O)c1ccc(F)cc1)NCc1c(F)cccc1F (stereo not given) do in these assays?
PriA SSB inh: 18

What do the screens show for `COc1ccc([N+](=O)[O-])cc1N(CC(=O)NCCSc1ccc(C)cc1)S(C)(=O)=O`?
PriA SSB inh: -5; PrPC surface inh: -12; PrP 5UTR inh: -20; SARS 3CLpro inh: 1; BJeLR viability: -11

What do the screens show for `COc1ccc(N=C2S/C(=C\c3ccc(OCC(=O)O)cc3)C(=O)N2CCc2c[nH]c3ccccc23)cc1`?
PriA SSB inh: 51*; PrPC surface inh: 10; PrP 5UTR inh: -5; SARS 3CLpro inh: 2; BJeLR viability: 5

What do the screens show for `Cc1cccc(NC(=O)Nc2ccc3c(c2)N(C)C(=O)CS3)n1`?
PriA SSB inh: 104*; PrPC surface inh: 0; PrP 5UTR inh: -74; SARS 3CLpro inh: 0; BJeLR viability: 3

How did CC(C)c1cc(NCCOCCO)n2c(nc3ccccc32)c1C#N do in these assays?
PriA SSB inh: 39*; PrPC surface inh: 4; PrP 5UTR inh: -21; SARS 3CLpro inh: 1; BJeLR viability: -2

Results for CSc1ccccc1C(=O)N1CCC(n2c(=O)[nH]c3ccccc3c2=O)CC1 ?
PriA SSB inh: -14

How did O=C(NC1CCSC1=O)c1csc(-c2cnccn2)n1 (stereo not given) do in these assays?
PriA SSB inh: -3

Results for O=C(N/N=C/c1ccco1)c1cnccn1 ?
PrPC surface inh: 4; PrP 5UTR inh: -26; SARS 3CLpro inh: 0; BJeLR viability: -6

How did O=C(Nc1nnc(-c2ccccc2)o1)C1CC(=O)N(c2ccccc2)C1 (stereo not given) do in these assays?
PriA SSB inh: 44*!

How did COc1ccccc1C1CCN(C(=O)c2ccccc2)CC1 do in these assays?
PriA SSB inh: -12; PrPC surface inh: 5; PrP 5UTR inh: -35; SARS 3CLpro inh: 3; BJeLR viability: -6

How did CCN(CC)CCNc1ccc(C)c2sc3ccc(O)cc3c(=O)c12 do in these assays?
PriA SSB inh: 68*; PrPC surface inh: -10; PrP 5UTR inh: -13

Results for Cc1cc(C)c2sc(N(CCCN(C)C)C(=O)c3ccc(S(=O)(=O)N(C)C4CCCCC4)cc3)nc2c1 ?
PriA SSB inh: 40*!; PrPC surface inh: -12; PrP 5UTR inh: -22; BJeLR viability: 11

How did CC(C)(C)c1ccc(NC(=O)c2ccc(Cl)cc2)c([N+](=O)[O-])c1 do in these assays?
PriA SSB inh: 63*

How did O=C1/C(=C/c2ccccc2)CCCc2ccccc21 do in these assays?
PriA SSB inh: -43; PrPC surface inh: 2; PrP 5UTR inh: -39; SARS 3CLpro inh: 1; BJeLR viability: -5

What do the screens show for `CN(C)CCCN(C(=O)c1ccc(S(=O)(=O)N(C)Cc2ccccc2)cc1)c1nc2c(F)cccc2s1`?
PriA SSB inh: 39*!; PrPC surface inh: -8; PrP 5UTR inh: -10; SARS 3CLpro inh: 7; BJeLR viability: 5

What do the screens show for `Oc1cc(-c2cccnc2)cc2cccnc12`?
PriA SSB inh: 54*; PrPC surface inh: -11; PrP 5UTR inh: -15

How did CCCOc1ccc(C=Nn2nnnc2N)cc1OC do in these assays?
PriA SSB inh: -21

What do the screens show for `CC1CC(C)CN(c2oc(-c3ccccc3F)nc2C#N)C1` (stereo not given)?
PriA SSB inh: 50*; PrPC surface inh: -5; PrP 5UTR inh: -14; SARS 3CLpro inh: 4; BJeLR viability: -4

How did Cc1cc2ccccn2c1C(=O)c1ccc(NN)c([N+](=O)[O-])c1 do in these assays?
PriA SSB inh: 47*; PrPC surface inh: -2; PrP 5UTR inh: -13; SARS 3CLpro inh: 6; BJeLR viability: 3

What do the screens show for `O=Cc1ccc(O)c2ncccc12`?
PriA SSB inh: 94*; PrP 5UTR inh: 12; SARS 3CLpro inh: 4; BJeLR viability: 64*

What do the screens show for `Cc1cccn2cc(-c3cccc(NC(=O)C4CCN(c5ccc(=O)n(C)n5)CC4)c3)nc12`?
PriA SSB inh: -4

How did COc1ccc(OC)c(NC(=S)Nc2ncccc2C)c1 do in these assays?
PriA SSB inh: 105*

How did N#Cc1nc(-c2ccc(F)cc2)oc1N1CCCCCC1 do in these assays?
PriA SSB inh: 112*

How did O=C(Nc1nc(-c2ccccn2)cs1)c1ccc(Br)s1 do in these assays?
PriA SSB inh: 56*; PrPC surface inh: -4; PrP 5UTR inh: 29; SARS 3CLpro inh: 3; BJeLR viability: 5

Results for O=C(Nc1c(-c2cccs2)nc2ccccn12)c1ccc2ccccc2c1 ?
SARS 3CLpro inh: -3; BJeLR viability: -1

How did CCCN1CCCc2cc(CCNC(=O)C(=O)Nc3ccc(C)c(C)c3)ccc21 do in these assays?
PriA SSB inh: 36

How did CCCCCn1c(=O)c2c(nc3oc(C)c(C)n32)n(C)c1=O do in these assays?
PriA SSB inh: 0

How did O=C(Cn1cc(OCc2ccccc2F)c(=O)cc1CO)NCc1ccccc1Cl do in these assays?
PriA SSB inh: -11

What do the screens show for `O=C(Nc1ncc(S(=O)(=O)c2ccc([N+](=O)[O-])cc2)s1)C(c1ccccc1)c1ccccc1`?
PriA SSB inh: -3

How did O=C(NCCN1Cc2cc(Cl)ccc2OCC1=O)c1cnccn1 do in these assays?
PriA SSB inh: 50*

What do the screens show for `Cc1cccc(C(=O)Nc2nc(-c3ccccn3)cs2)c1C`?
PriA SSB inh: 73*

How did CC1=CC(=O)C=C(C)C1=NOc1ccccc1[N+](=O)[O-] do in these assays?
PriA SSB inh: 2; PrPC surface inh: 4; PrP 5UTR inh: -27; SARS 3CLpro inh: 6; BJeLR viability: 51*
